Assay type in all cases: functional
Assay [1] has as its system Plasmodium falciparum. In words: GSK_TCMDC: Inhibition of Plasmodium falciparum 3D7 in whole red blood cells, using parasite LDH activity as an index of growth. Test compounds present at 2uM.
In assay [2] the test system is Plasmodium falciparum. In words: GSK_TCMDC: Inhibition of Plasmodium falciparum Dd2 in whole red blood cells, using parasite LDH activity as an index of growth. Test compounds present at 2uM.
The test system of the next assay is HepG2. In words: GSK_TCMDC: Percent inhibition of human HepG2 cell line. Test compounds present at 10uM.

The values that follow come from ChEMBL document CHEMBL1157539, “Thousands of chemical starting points for antimalarial lead identification” (Nature, 2010).

As for `O=C(O)C(F)(F)F.c1ccc2c(c1)CN(CC1CC1)CC1(CCN(Cc3c[nH]c4cnccc34)CC1)O2`, the Inhibition in the assay on Plasmodium falciparum [1] was found to be 100%; in the assay on Plasmodium falciparum [2], 14%; in the assay with HepG2 it was 30%.

For `O=C(O)C(F)(F)F.c1ccc(-c2ccc(CNCc3ccc(-c4cccc(-c5nc6ccccc6[nH]5)c4)cc3)s2)nc1`, the Inhibition is reported as 98% with Plasmodium falciparum [1], 80% with Plasmodium falciparum [2] and 48% with HepG2.

For the compound `Nc1c(Cl)cc(C(O)CNCCCCCCOCCc2ccc(O)cc2)cc1Cl.O=C(O)/C=C/C(=O)O` (stereo not given), the Inhibition is listed as 97% with Plasmodium falciparum [1], 97% in the assay on Plasmodium falciparum [2] and 13% in the assay on HepG2.

Consider `Cc1cc(N2Cc3ccccc3C2)nc(Nc2ccc(S(=O)(=O)N3CCOCC3)cc2)n1.Cl`, for which the results for the Inhibition with Plasmodium falciparum [1], in the assay with Plasmodium falciparum [2] and in the assay with HepG2 were 100%, 85% and 13%, respectively.

As for `FC(F)(F)Oc1cccc(CNc2noc(-c3sccc3Br)n2)c1`, the figures for the Inhibition with Plasmodium falciparum [1], in the assay on Plasmodium falciparum [2] and with HepG2 were 100%, 97% and 0%, respectively.

With `CN(c1ncc(-c2cccc(CNCc3ccccc3O)c2)cn1)C1CCCCC1`, the results for the Inhibition in the assay on Plasmodium falciparum [1], with Plasmodium falciparum [2] and in the assay with HepG2 were 95%, 71% and 12%, respectively.

With `Cc1cnc(C(=O)Nc2cccc(-c3cccc(-c4nc5cccc(C)c5[nH]4)c3)c2)cn1`, the Inhibition in the assay with Plasmodium falciparum [1] worked out at 99%; with Plasmodium falciparum [2] it was 45%; in the assay on HepG2 it was 15%.

Take `CN(CCN1CCC(c2c[nH]c3ccccc23)CC1)c1ccc(-c2nc3cc(Cl)c(Cl)cc3[nH]2)cc1`: the Inhibition in the assay with Plasmodium falciparum [1] was 100%; in the assay with Plasmodium falciparum [2], 100%; with HepG2 it was 22%.

As for `O=C(O)C(F)(F)F.Oc1ccc(CCNc2nc(NCc3cccc(-c4cc(C(F)(F)F)ccc4Cl)c3)nc(N3CCNCC3)n2)cc1`, the Inhibition in the assay on Plasmodium falciparum [1] worked out at 90%; in the assay with Plasmodium falciparum [2], 8%; in the assay with HepG2, 33%.

On to `CCCCc1cc(NCc2ccncc2)nc(Nc2cccc(OC)c2)n1`, for which the Inhibition with Plasmodium falciparum [1] was determined as 100%; in the assay with Plasmodium falciparum [2], 56%; in the assay with HepG2 it was 41%.
